Measurements reported in PubChem BioAssay AID1159580 (chemical genetic matrix, 2015).
The campaign covered roughly 5,500 compounds. About 2,000 (36%) were called active. Inconclusive results (about 18%) are left out. Cut-off read from the data, not from the text of the source: active = normalized growth mostly below about 0.91 (no sharp cut-off); inconclusive = no clear call, values can overlap the other calls; inactive = mostly above about 0.92. This is one part of the list.

Test: chemical genetic growth profiling, strain panel (AID 1159580);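 note: tested at 20 µM; growth read once vehicle control cultures reached saturation at 30 °C; 1 = growth at the plate median or of vehicle wells; lower values mean less growth of the strain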
Settings: growth OD

Measured: normalized growth

COc1ccc(-c2oc3cc(O[C@H]4O[C@H](CO)[C@@H](O)[C@H](O)[C@H]4O)c(OC)c(O)c3c(=O)c2OC)cc1O
inactive: S. cerevisiae deletion strains, locus YAL013W, strain DEP1, hits give low values 1.02 | S. cerevisiae deletion strains, locus YAL021C, strain ccr4, hits give low values 1.01 | S. cerevisiae deletion strains, locus YAL026C, strain drs2, hits give low values 0.996 | S. cerevisiae deletion strains, locus YAL030W, strain snc1, hits give low values 1 | S. cerevisiae deletion strains, locus YBL061C, strain skt5, hits give low values 0.996 | S. cerevisiae deletion strains, locus YBR009C, strain hhf1, hits give low values 0.997 | S. cerevisiae deletion strains, locus YBR021W, strain FUR4, hits give low values 1 | S. cerevisiae deletion strains, locus YBR023C, strain chs3, hits give low values 0.992 | S. cerevisiae deletion strains, locus YBR171W, strain sec66, hits give low values 0.99 | S. cerevisiae deletion strains, locus YBR229C, strain ROT2, hits give low values 1 | S. cerevisiae deletion strains, locus YBR231C, strain swc5, hits give low values 0.99 | S. cerevisiae deletion strains, locus YBR279W, strain paf1, hits give low values 1 | S. cerevisiae deletion strains, locus YCL011C, strain gbp2, hits give low values 1 | S. cerevisiae deletion strains, locus YCL016C, strain dcc1, hits give low values 1 | S. cerevisiae deletion strains, locus YCL029C, strain bik1, hits give low values 0.969 | S. cerevisiae deletion strains, locus YCL061C, strain MRC1, hits give low values 0.998 | S. cerevisiae deletion strains, locus YCL069W, strain vba3, hits give low values 0.999 | S. cerevisiae deletion strains, locus YCR088W, strain abp1, hits give low values 0.996 | S. cerevisiae deletion strains, locus YDL005C, strain med2, hits give low values 1.01 | S. cerevisiae deletion strains, locus YDL035C, strain GPR1, hits give low values 0.991 | S. cerevisiae deletion strains, locus YDL040C, strain nat1, hits give low values 0.994 | S. cerevisiae deletion strains, locus YDL074C, strain BRE1, hits give low values 0.925 | S. cerevisiae deletion strains, locus YDL101C, strain DUN1, hits give low values 0.997 | S. cerevisiae deletion strains, locus YDL134C, strain PPH21, hits give low values 0.982 | S. cerevisiae deletion strains, locus YDL185W, strain tfp1, hits give low values 0.984 | S. cerevisiae deletion strains, locus YDL192W, strain arf1, hits give low values 0.961 | S. cerevisiae deletion strains, locus YDR001C, strain nth1, hits give low values 1 | S. cerevisiae deletion strains, locus YDR069C, strain doa4, hits give low values 1 | S. cerevisiae deletion strains, locus YDR101C, strain arx1, hits give low values 0.97 | S. cerevisiae deletion strains, locus YDR137W, strain rgp1, hits give low values 0.905 | S. cerevisiae deletion strains, locus YDR159W, strain sac3, hits give low values 1 | S. cerevisiae deletion strains, locus YDR162C, strain NBP2, hits give low values 0.983 | S. cerevisiae deletion strains, locus YDR195W, strain ref2 1.01 | S. cerevisiae deletion strains, locus YDR297W, strain sur2, hits give low values 0.989 | S. cerevisiae deletion strains, locus YDR318W, strain mcm21, hits give low values 0.962 | S. cerevisiae deletion strains, locus YDR334W, strain swr1, hits give low values 0.996 | S. cerevisiae deletion strains, locus YDR335W, strain msn5, hits give low values 1 | S. cerevisiae deletion strains, locus YDR388W, hits give low values 0.971 | S. cerevisiae deletion strains, locus YDR392W, strain spt3, hits give low values 0.897 | S. cerevisiae deletion strains, locus YDR502C, strain sam2, hits give low values 0.956 | S. cerevisiae deletion strains, locus YEL003W, strain gim4, hits give low values 0.996 | S. cerevisiae deletion strains, locus YEL037C, strain rad23, hits give low values 0.994 | S. cerevisiae deletion strains, locus YEL061C, strain CIN8 (second series), hits give low values 1 | S. cerevisiae deletion strains, locus YEL061C, strain CIN8, hits give low values 0.981 | S. cerevisiae deletion strains, locus YER015W, strain faa2, hits give low values 1.01 | S. cerevisiae deletion strains, locus YER016W, strain bim1, hits give low values 0.997 | S. cerevisiae deletion strains, locus YER110C, hits give low values 0.964 | S. cerevisiae deletion strains, locus YER111C, strain swi4, hits give low values 1 | S. cerevisiae deletion strains, locus YER155C, strain BEM2 (second series), hits give low values 0.998 | S. cerevisiae deletion strains, locus YER155C, strain BEM2, hits give low values 1.01 | S. cerevisiae deletion strains, locus YER167W, strain BCK2, hits give low values 0.999 | S. cerevisiae deletion strains, locus YFR010W, strain ubp6, hits give low values 1 | S. cerevisiae deletion strains, locus YGL078C, strain dbp3, hits give low values 0.975 | S. cerevisiae deletion strains, locus YGL086W, strain mad1, hits give low values 0.97 | S. cerevisiae deletion strains, locus YGL167C, strain pmr1, hits give low values 0.994 | S. cerevisiae deletion strains, locus YGL173C, strain kem1, hits give low values 0.989 | S. cerevisiae deletion strains, locus YGL227W, strain vid30, hits give low values 0.996 | S. cerevisiae deletion strains, locus YGL240W, strain doc1, hits give low values 1.01 | S. cerevisiae deletion strains, locus YGL248W, strain PDE1, hits give low values 0.984 | S. cerevisiae deletion strains, locus YGL253W, strain hxk2, hits give low values 1 | S. cerevisiae deletion strains, locus YGR078C, strain PAC10, hits give low values 0.959 | S. cerevisiae deletion strains, locus YGR135W, strain pre9, hits give low values 0.949 | S. cerevisiae deletion strains, locus YGR229C, strain SMI1, hits give low values 0.956 | S. cerevisiae deletion strains, locus YGR252W, strain gcn5, hits give low values 0.891 | S. cerevisiae deletion strains, locus YHR013C, strain ard1, hits give low values 1.01 | S. cerevisiae deletion strains, locus YHR027C, strain rpn1, hits give low values 1.01 | S. cerevisiae deletion strains, locus YHR030C, strain SLT2, hits give low values 1 | S. cerevisiae deletion strains, locus YHR079C, strain IRE1 (second series), hits give low values 0.99 | S. cerevisiae deletion strains, locus YHR094C, strain hxt1, hits give low values 0.981 | S. cerevisiae deletion strains, locus YHR129C, strain ARP1, hits give low values 0.969 | S. cerevisiae deletion strains, locus YHR142W, strain chs7, hits give low values 0.985 | S. cerevisiae deletion strains, locus YHR200W, strain rpn10, hits give low values 0.953 | S. cerevisiae deletion strains, locus YIL066C, strain RNR3, hits give low values 0.98 | S. cerevisiae deletion strains, locus YIL073C, strain SPO22, hits give low values 0.971 | S. cerevisiae deletion strains, locus YIL125W, strain kgd1, hits give low values 0.981 | S. cerevisiae deletion strains, locus YIR030C, strain dcg1, hits give low values 0.982 | S. cerevisiae deletion strains, locus YJL092W, strain hpr5, hits give low values 1 | S. cerevisiae deletion strains, locus YJL095W, strain BCK1 (second series), hits give low values 0.992 | S. cerevisiae deletion strains, locus YJL095W, strain BCK1, hits give low values 0.916 | S. cerevisiae deletion strains, locus YJL115W, strain asf1, hits give low values 1 | S. cerevisiae deletion strains, locus YJL129C, strain trk1, hits give low values 0.935 | S. cerevisiae deletion strains, locus YJL134W, strain LCB3, hits give low values 0.995 | S. cerevisiae deletion strains, locus YJL154C, strain vps35, hits give low values 1.01 | S. cerevisiae deletion strains, locus YJL164C, strain tpk1, hits give low values 0.992 | S. cerevisiae deletion strains, locus YJL166W, strain qcr8, hits give low values 1 | S. cerevisiae deletion strains, locus YJL168C, strain set2, hits give low values 0.977 | S. cerevisiae deletion strains, locus YJL187C, strain SWE1 (second series), hits give low values 0.965 | S. cerevisiae deletion strains, locus YJL187C, strain SWE1, hits give low values 1.01 | S. cerevisiae deletion strains, locus YJR043C, strain POL32, hits give low values 0.982 | S. cerevisiae deletion strains, locus YKL009W, strain mrt4, hits give low values 0.965 | S. cerevisiae deletion strains, locus YKL068W, hits give low values 0.99 | S. cerevisiae deletion strains, locus YKL085W, strain MDH1 (second series), hits give low values 0.994 | S. cerevisiae deletion strains, locus YKL085W, strain MDH1, hits give low values 0.994 | S. cerevisiae deletion strains, locus YKL160W, strain elf1, hits give low values 0.992 | S. cerevisiae deletion strains, locus YKR001C, strain vps1, hits give low values 1 | S. cerevisiae deletion strains, locus YKR026C, strain gcn3, hits give low values 0.995 | S. cerevisiae deletion strains, locus YKR091W, strain srl3, hits give low values 1 | S. cerevisiae deletion strains, locus YLL001W, strain dnm1, hits give low values 0.994 | S. cerevisiae deletion strains, locus YLL026W, hits give low values 0.995 | S. cerevisiae deletion strains, locus YLL041C, strain sdh2, hits give low values 1 | S. cerevisiae deletion strains, locus YLR027C, strain aat2, hits give low values 1.01 | S. cerevisiae deletion strains, locus YLR039C, strain RIC1, hits give low values 0.989 | S. cerevisiae deletion strains, locus YLR058C, strain SHM2, hits give low values 0.989 | S. cerevisiae deletion strains, locus YLR102C, strain apc9, hits give low values 0.968 | S. cerevisiae deletion strains, locus YLR221C, strain rsa3, hits give low values 0.997 | S. cerevisiae deletion strains, locus YLR258W, strain gsy2, hits give low values 1 | S. cerevisiae deletion strains, locus YLR262C, strain YPT6 (second series), hits give low values 0.951 | S. cerevisiae deletion strains, locus YLR262C, strain YPT6, hits give low values 0.979 | S. cerevisiae deletion strains, locus YLR268W, strain sec22, hits give low values 0.955 | S. cerevisiae deletion strains, locus YLR320W, strain mms22, hits give low values 0.993 | S. cerevisiae deletion strains, locus YLR330W, strain CHS5, hits give low values 1.01 | S. cerevisiae deletion strains, locus YLR342W, strain FKS1 (second series), hits give low values 0.983 | S. cerevisiae deletion strains, locus YLR342W, strain FKS1, hits give low values 0.995 | S. cerevisiae deletion strains, locus YLR357W, strain rsc2, hits give low values 0.985 | S. cerevisiae deletion strains, locus YLR370C, strain arc18, hits give low values 0.989 | S. cerevisiae deletion strains, locus YLR371W, strain rom2, hits give low values 0.979 | S. cerevisiae deletion strains, locus YLR384C, strain iki3, hits give low values 1.01 | S. cerevisiae deletion strains, locus YLR418C, strain cdc73, hits give low values 0.877 | S. cerevisiae deletion strains, locus YML016C, strain PPZ1, hits give low values 0.994 | S. cerevisiae deletion strains, locus YML032C, strain rad52, hits give low values 0.969 | S. cerevisiae deletion strains, locus YML120C, strain ndi1, hits give low values 0.998 | S. cerevisiae deletion strains, locus YML124C, strain tub3, hits give low values 0.981 | S. cerevisiae deletion strains, locus YMR058W, strain fet3, hits give low values 0.998 | S. cerevisiae deletion strains, locus YMR078C, strain ctf18, hits give low values 0.976 | S. cerevisiae deletion strains, locus YMR125W, strain sto1, hits give low values 0.995 | S. cerevisiae deletion strains, locus YMR129W, hits give low values 0.998 | S. cerevisiae deletion strains, locus YMR205C, strain PFK2, hits give low values 0.981 | S. cerevisiae deletion strains, locus YMR223W, strain ubp8, hits give low values 0.977 | S. cerevisiae deletion strains, locus YMR231W, strain pep5, hits give low values 0.995 | S. cerevisiae deletion strains, locus YMR307W, strain GAS1, hits give low values 0.92 | S. cerevisiae deletion strains, locus YNL067W, strain RPL9B, hits give low values 0.98 | S. cerevisiae deletion strains, locus YNL071W, strain lat1, hits give low values 1.01 | S. cerevisiae deletion strains, locus YNL209W, strain ssb2, hits give low values 0.998 | S. cerevisiae deletion strains, locus YNL233W, strain BNI4, hits give low values 0.977 | S. cerevisiae deletion strains, locus YNL248C, strain rpa49, hits give low values 1 | S. cerevisiae deletion strains, locus YNL250W, strain rad50, hits give low values 0.974 | S. cerevisiae deletion strains, locus YNL271C, strain bni1, hits give low values 0.978 | S. cerevisiae deletion strains, locus YNL298W, strain CLA4, hits give low values 0.963 | S. cerevisiae deletion strains, locus YNL307C, strain MCK1, hits give low values 0.928 | S. cerevisiae deletion strains, locus YNL322C, strain KRE1 (second series), hits give low values 0.999 | S. cerevisiae deletion strains, locus YNL322C, strain KRE1, hits give low values 0.985 | S. cerevisiae deletion strains, locus YNR049C, strain mso1, hits give low values 1 | S. cerevisiae deletion strains, locus YNR052C, strain pop2, hits give low values 0.948 | S. cerevisiae deletion strains, locus YOL012C, strain htz1 0.832 | S. cerevisiae deletion strains, locus YOL147C, strain pex11, hits give low values 0.962 | S. cerevisiae deletion strains, locus YOR001W, strain rrp6, hits give low values 1.02 | S. cerevisiae deletion strains, locus YOR061W, strain CKA2, hits give low values 0.993 | S. cerevisiae deletion strains, locus YOR069W, strain VPS5, hits give low values 0.997 | S. cerevisiae deletion strains, locus YOR070C, strain gyp1, hits give low values 1.02 | S. cerevisiae deletion strains, locus YOR080W, strain dia2, hits give low values 0.999 | S. cerevisiae deletion strains, locus YOR083W, strain WHI5, hits give low values 1 | S. cerevisiae deletion strains, locus YOR106W, strain vam3, hits give low values 1 | S. cerevisiae deletion strains, locus YOR136W, strain idh2, hits give low values 0.986 | S. cerevisiae deletion strains, locus YOR144C, strain elg1, hits give low values 0.968 | S. cerevisiae deletion strains, locus YOR184W, strain ser1, hits give low values 0.944 | S. cerevisiae deletion strains, locus YOR265W, strain rbl2, hits give low values 0.993 | S. cerevisiae deletion strains, locus YOR270C, strain vph1, hits give low values 0.987 | S. cerevisiae deletion strains, locus YOR290C, strain snf2, hits give low values 0.984 | S. cerevisiae deletion strains, locus YOR316C, strain cot1, hits give low values 0.974 | S. cerevisiae deletion strains, locus YPL051W, strain arl3, hits give low values 0.998 | S. cerevisiae deletion strains, locus YPL078C, strain atp4, hits give low values 1.01 | S. cerevisiae deletion strains, locus YPL106C, strain sse1, hits give low values 0.995 | S. cerevisiae deletion strains, locus YPL240C, strain hsp82, hits give low values 1 | S. cerevisiae deletion strains, locus YPR119W, strain clb2, hits give low values 0.978 | S. cerevisiae deletion strains, locus YPR141C, strain kar3, hits give low values 0.977 | S. cerevisiae deletion strains, locus YPR163C, strain tif3, hits give low values 0.933 | S. cerevisiae deletion strains, locus YPR167C, strain met16, hits give low values 0.978 | S. cerevisiae deletion strains, strain wtn01, hits give low values 0.971 | S. cerevisiae strains, strain wild type, hits give low values 0.993
